Test results: publication PMC7862700, “An all-to-all approach to the identification of sequence-specific readers for epigenetic DNA modifications on cytosine”

Tests used:
Assay in all cases: DAPPL (digital affinity profiling via proximity ligation, sequencing); 10 mM Tris-HCl pH 7.5, 50 mM NaCl, 1 mM DTT, 4% glycerol, room temperature, 30 min; GST-TFs on glutathione beads, 16-mer random dsDNA library, 0.1% formaldehyde crosslink after washing; high values mean tight binding
FEV = target: T1, FEV (Homo sapiens, UniProt Q99581 1-238); settings: protein: recombinant; tags: N-terminal GST; dsDNA, one strand shown
T1 sequence: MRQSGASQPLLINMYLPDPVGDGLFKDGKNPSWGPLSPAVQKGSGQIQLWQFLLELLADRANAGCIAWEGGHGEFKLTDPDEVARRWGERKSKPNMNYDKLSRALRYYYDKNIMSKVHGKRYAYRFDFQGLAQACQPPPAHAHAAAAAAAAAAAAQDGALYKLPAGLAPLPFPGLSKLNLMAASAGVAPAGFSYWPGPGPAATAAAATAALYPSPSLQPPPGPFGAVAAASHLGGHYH
In short: (§1)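 Yeast served to express human transcription factors as GST fusions, which were then captured on glutathione beads and labelled with DNA barcodes. Pooled with a tag-only sample, they were incubated with 200 nmole of a 16-mer random double-stranded DNA library for 30 min at room temperature in Tris/NaCl/DTT/glycerol buffer, washed, crosslinked with 0.1% formaldehyde, ligated by proximity, amplified by PCR and sequenced. Dividing each hexamer's read frequency for a factor by its frequency for the tag-only sample gives the binding signal.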

ETV5 = ETV5 (Homo sapiens, UniProt P41161 1-510); settings: protein: recombinant; tags: N-terminal GST; dsDNA, one strand shown
In short: as §1

HSF1 = HSF1 (Homo sapiens, UniProt Q00613 1-529); settings: protein: recombinant; tags: N-terminal GST; chain copies: 3; dsDNA, one strand shown
In short: as §1

SPIC = target: T2, SPIC (Homo sapiens, UniProt Q8N5J4 1-248); settings: protein: recombinant; tags: N-terminal GST; dsDNA, one strand shown
T2 sequence: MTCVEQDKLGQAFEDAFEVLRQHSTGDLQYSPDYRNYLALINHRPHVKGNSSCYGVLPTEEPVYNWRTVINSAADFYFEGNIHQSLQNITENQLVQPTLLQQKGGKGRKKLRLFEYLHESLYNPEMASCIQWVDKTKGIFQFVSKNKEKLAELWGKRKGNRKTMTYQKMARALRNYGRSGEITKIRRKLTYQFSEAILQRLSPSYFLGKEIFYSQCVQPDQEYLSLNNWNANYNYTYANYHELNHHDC
In short: as §1

ELF4 = ELF4 (Homo sapiens, UniProt Q99607 1-663); settings: protein: recombinant; tags: N-terminal GST; dsDNA, one strand shown
In short: as §1

ELK4 = target: T3, ELK4 (Homo sapiens, UniProt P28324-2 1-405); settings: protein: recombinant; tags: N-terminal GST; dsDNA, one strand shown
T3 sequence: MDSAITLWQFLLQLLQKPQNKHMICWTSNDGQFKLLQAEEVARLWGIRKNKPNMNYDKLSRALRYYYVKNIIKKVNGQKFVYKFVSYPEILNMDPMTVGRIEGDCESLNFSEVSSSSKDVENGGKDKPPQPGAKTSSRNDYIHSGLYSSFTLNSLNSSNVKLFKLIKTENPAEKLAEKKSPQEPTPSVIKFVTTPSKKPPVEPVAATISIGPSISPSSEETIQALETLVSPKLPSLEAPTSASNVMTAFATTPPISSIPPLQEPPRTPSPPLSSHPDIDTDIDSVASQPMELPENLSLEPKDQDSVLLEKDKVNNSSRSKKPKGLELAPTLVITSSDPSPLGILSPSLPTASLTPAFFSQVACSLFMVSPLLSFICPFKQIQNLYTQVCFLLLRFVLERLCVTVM
In short: as §1

ETV2 = target: T4, ETV2 (Homo sapiens, UniProt O00321 1-342); settings: protein: recombinant; tags: N-terminal GST; dsDNA, one strand shown
T4 sequence: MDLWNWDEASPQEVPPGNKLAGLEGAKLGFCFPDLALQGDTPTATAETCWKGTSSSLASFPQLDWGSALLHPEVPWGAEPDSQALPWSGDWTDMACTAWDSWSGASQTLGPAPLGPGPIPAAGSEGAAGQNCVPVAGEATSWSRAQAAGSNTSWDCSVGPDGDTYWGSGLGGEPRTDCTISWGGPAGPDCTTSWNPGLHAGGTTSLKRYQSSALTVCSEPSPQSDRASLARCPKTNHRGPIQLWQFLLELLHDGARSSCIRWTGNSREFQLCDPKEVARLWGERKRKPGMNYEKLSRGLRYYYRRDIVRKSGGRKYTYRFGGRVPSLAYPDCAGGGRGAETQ
In short: as §1

ELF3 = target: T5, ELF3 (Homo sapiens, UniProt P78545 1-371); settings: protein: recombinant; tags: N-terminal GST; dsDNA, one strand shown
T5 sequence: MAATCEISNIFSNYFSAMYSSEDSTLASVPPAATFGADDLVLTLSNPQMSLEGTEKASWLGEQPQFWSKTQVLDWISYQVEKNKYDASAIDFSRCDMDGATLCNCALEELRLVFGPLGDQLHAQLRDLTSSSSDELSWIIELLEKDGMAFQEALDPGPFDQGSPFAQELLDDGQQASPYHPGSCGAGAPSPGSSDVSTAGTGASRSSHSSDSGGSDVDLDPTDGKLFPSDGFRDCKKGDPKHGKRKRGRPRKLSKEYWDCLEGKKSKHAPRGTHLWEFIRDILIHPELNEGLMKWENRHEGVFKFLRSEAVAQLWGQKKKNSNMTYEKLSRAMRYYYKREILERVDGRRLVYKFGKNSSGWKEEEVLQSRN
In short: as §1

CRX = CRX (Homo sapiens, UniProt O43186 1-299); settings: protein: recombinant; tags: N-terminal GST; dsDNA, one strand shown
In short: as §1

ETV1 = ETV1 (Homo sapiens, UniProt P50549 1-477); settings: protein: recombinant; tags: N-terminal GST; dsDNA, one strand shown
In short: as §1

Sequence of ETV5 (P41161 whole entry): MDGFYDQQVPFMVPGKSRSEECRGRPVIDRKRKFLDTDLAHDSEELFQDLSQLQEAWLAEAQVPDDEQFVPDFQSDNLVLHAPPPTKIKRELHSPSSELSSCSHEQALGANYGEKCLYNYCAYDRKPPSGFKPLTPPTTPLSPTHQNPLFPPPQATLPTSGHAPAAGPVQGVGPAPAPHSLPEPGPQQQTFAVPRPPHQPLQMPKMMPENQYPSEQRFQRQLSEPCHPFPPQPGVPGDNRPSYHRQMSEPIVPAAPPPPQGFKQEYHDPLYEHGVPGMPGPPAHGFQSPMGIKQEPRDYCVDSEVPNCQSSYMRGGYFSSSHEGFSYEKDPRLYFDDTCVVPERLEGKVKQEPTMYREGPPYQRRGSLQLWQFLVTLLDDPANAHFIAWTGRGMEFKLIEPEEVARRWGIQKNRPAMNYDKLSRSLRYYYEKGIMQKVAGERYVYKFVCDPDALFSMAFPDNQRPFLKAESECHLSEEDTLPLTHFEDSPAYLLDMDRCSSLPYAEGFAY
Sequence of ETV1 (P50549 whole entry): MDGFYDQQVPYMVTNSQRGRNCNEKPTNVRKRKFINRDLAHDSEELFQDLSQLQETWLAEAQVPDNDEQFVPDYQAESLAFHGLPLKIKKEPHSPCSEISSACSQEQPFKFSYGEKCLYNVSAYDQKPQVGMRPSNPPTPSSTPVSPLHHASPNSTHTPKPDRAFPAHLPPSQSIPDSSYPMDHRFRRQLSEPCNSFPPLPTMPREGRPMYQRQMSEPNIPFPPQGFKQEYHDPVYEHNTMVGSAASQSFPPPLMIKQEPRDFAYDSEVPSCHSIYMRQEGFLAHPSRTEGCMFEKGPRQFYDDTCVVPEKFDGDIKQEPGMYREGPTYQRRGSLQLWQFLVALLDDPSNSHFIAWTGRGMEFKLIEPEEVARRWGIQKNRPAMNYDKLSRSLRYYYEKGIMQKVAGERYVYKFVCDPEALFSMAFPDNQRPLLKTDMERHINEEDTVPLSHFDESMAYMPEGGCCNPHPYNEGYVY
Sequence of ELF4 (Q99607 whole entry): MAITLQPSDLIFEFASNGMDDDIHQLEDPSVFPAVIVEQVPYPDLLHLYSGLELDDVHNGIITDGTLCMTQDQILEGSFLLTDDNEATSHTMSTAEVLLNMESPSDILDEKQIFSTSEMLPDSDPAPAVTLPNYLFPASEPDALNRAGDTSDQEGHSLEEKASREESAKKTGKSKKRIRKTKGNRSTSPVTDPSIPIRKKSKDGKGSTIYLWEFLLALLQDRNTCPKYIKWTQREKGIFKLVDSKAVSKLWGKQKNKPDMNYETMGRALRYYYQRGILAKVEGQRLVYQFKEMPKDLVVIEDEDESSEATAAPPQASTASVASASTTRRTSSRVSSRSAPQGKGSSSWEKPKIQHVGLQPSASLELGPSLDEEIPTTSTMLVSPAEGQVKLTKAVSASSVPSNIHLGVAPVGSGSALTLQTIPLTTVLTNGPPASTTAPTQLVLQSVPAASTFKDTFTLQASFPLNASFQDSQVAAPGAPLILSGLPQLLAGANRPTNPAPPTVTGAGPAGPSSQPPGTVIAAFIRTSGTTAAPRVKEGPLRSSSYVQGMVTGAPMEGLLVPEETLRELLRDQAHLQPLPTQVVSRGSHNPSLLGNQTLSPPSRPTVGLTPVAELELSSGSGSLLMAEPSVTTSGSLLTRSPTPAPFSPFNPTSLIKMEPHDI
Sequence of HSF1 (Q00613 whole entry): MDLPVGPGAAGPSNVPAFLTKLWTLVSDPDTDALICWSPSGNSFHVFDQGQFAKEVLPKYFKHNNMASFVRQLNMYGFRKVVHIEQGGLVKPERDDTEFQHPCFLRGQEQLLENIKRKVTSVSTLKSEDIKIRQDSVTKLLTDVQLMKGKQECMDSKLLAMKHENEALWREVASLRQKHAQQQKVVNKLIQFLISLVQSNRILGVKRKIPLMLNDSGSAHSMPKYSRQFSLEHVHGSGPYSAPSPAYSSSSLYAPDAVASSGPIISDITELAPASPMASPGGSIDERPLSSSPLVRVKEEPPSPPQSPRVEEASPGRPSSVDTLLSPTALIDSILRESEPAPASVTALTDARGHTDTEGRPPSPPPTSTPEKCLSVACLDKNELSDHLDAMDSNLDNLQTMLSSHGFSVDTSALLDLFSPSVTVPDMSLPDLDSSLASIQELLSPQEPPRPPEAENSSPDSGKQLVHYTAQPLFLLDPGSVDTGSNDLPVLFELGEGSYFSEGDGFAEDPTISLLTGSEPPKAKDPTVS
Sequence of CRX (O43186 whole entry): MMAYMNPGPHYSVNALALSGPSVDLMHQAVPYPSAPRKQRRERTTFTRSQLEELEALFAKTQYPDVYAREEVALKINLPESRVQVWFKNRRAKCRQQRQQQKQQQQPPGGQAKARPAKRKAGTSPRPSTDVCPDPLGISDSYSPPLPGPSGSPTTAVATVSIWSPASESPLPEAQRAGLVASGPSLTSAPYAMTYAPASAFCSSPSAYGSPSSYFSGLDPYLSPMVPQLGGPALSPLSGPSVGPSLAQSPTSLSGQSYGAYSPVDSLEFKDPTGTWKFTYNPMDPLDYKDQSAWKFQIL

Sequence	binding signal (FEV)	binding signal (ETV5)	binding signal (HSF1)	binding signal (SPIC)	binding signal (ELF4)	binding signal (ELK4)	binding signal (ETV2)	binding signal (ELF3)	binding signal (CRX)	binding signal (ETV1)
CGCGCT	1.11 fold enrichment (6-mer frequency, TF over GST control)	1.17 fold enrichment (6-mer frequency, TF over GST control)	1.11 fold enrichment (6-mer frequency, TF over GST control)	1.31 fold enrichment (6-mer frequency, TF over GST control)	1.2 fold enrichment (6-mer frequency, TF over GST control)	1.21 fold enrichment (6-mer frequency, TF over GST control)	1.11 fold enrichment (6-mer frequency, TF over GST control)	1.05 fold enrichment (6-mer frequency, TF over GST control)	1.06 fold enrichment (6-mer frequency, TF over GST control)	1.15 fold enrichment (6-mer frequency, TF over GST control)
GTCCTA	1.07 fold enrichment (6-mer frequency, TF over GST control)	1.16 fold enrichment (6-mer frequency, TF over GST control)	1.03 fold enrichment (6-mer frequency, TF over GST control)	1.16 fold enrichment (6-mer frequency, TF over GST control)	1.18 fold enrichment (6-mer frequency, TF over GST control)	1.13 fold enrichment (6-mer frequency, TF over GST control)	1.31 fold enrichment (6-mer frequency, TF over GST control)	1.2 fold enrichment (6-mer frequency, TF over GST control)	1.06 fold enrichment (6-mer frequency, TF over GST control)	1.12 fold enrichment (6-mer frequency, TF over GST control)
CTATTT	1.68 fold enrichment (6-mer frequency, TF over GST control)	1.64 fold enrichment (6-mer frequency, TF over GST control)	1.45 fold enrichment (6-mer frequency, TF over GST control)	2.07 fold enrichment (6-mer frequency, TF over GST control)	1.69 fold enrichment (6-mer frequency, TF over GST control)	1.88 fold enrichment (6-mer frequency, TF over GST control)	1.68 fold enrichment (6-mer frequency, TF over GST control)	2.07 fold enrichment (6-mer frequency, TF over GST control)	1.64 fold enrichment (6-mer frequency, TF over GST control)	1.74 fold enrichment (6-mer frequency, TF over GST control)
TGCTCG	1.23 fold enrichment (6-mer frequency, TF over GST control)	1.31 fold enrichment (6-mer frequency, TF over GST control)	1.56 fold enrichment (6-mer frequency, TF over GST control)	1.33 fold enrichment (6-mer frequency, TF over GST control)	1.24 fold enrichment (6-mer frequency, TF over GST control)	1.26 fold enrichment (6-mer frequency, TF over GST control)	1.21 fold enrichment (6-mer frequency, TF over GST control)	1.28 fold enrichment (6-mer frequency, TF over GST control)	1.17 fold enrichment (6-mer frequency, TF over GST control)	1.28 fold enrichment (6-mer frequency, TF over GST control)
TCCGGC	3.33 fold enrichment (6-mer frequency, TF over GST control)	2.4 fold enrichment (6-mer frequency, TF over GST control)	1.17 fold enrichment (6-mer frequency, TF over GST control)	2.2 fold enrichment (6-mer frequency, TF over GST control)	1.95 fold enrichment (6-mer frequency, TF over GST control)	2.03 fold enrichment (6-mer frequency, TF over GST control)	2.4 fold enrichment (6-mer frequency, TF over GST control)	1.97 fold enrichment (6-mer frequency, TF over GST control)	1.1 fold enrichment (6-mer frequency, TF over GST control)	2.31 fold enrichment (6-mer frequency, TF over GST control)
AGGTCT	1.11 fold enrichment (6-mer frequency, TF over GST control)	1.2 fold enrichment (6-mer frequency, TF over GST control)	1.09 fold enrichment (6-mer frequency, TF over GST control)	1.13 fold enrichment (6-mer frequency, TF over GST control)	1.2 fold enrichment (6-mer frequency, TF over GST control)	1.23 fold enrichment (6-mer frequency, TF over GST control)	1.23 fold enrichment (6-mer frequency, TF over GST control)	1.08 fold enrichment (6-mer frequency, TF over GST control)	1.21 fold enrichment (6-mer frequency, TF over GST control)	1.16 fold enrichment (6-mer frequency, TF over GST control)
CCCGCT	1.35 fold enrichment (6-mer frequency, TF over GST control)	1.32 fold enrichment (6-mer frequency, TF over GST control)	1.26 fold enrichment (6-mer frequency, TF over GST control)	1.25 fold enrichment (6-mer frequency, TF over GST control)	1.49 fold enrichment (6-mer frequency, TF over GST control)	1.62 fold enrichment (6-mer frequency, TF over GST control)	1.16 fold enrichment (6-mer frequency, TF over GST control)	1.32 fold enrichment (6-mer frequency, TF over GST control)	1.25 fold enrichment (6-mer frequency, TF over GST control)	1.44 fold enrichment (6-mer frequency, TF over GST control)
ATTCGC	1.24 fold enrichment (6-mer frequency, TF over GST control)	1.13 fold enrichment (6-mer frequency, TF over GST control)	1.47 fold enrichment (6-mer frequency, TF over GST control)	1.39 fold enrichment (6-mer frequency, TF over GST control)	1.11 fold enrichment (6-mer frequency, TF over GST control)	1.1 fold enrichment (6-mer frequency, TF over GST control)	1.29 fold enrichment (6-mer frequency, TF over GST control)	1.27 fold enrichment (6-mer frequency, TF over GST control)	1.26 fold enrichment (6-mer frequency, TF over GST control)	1.11 fold enrichment (6-mer frequency, TF over GST control)
